Records with an inconclusive call do not appear. Active and inactive are the calls of the source. Rule for the calls, unless noted: active = hit-call score of the fitted dose curve at least 0.9, where 1 is the maximum; inactive = score below 0.9.
How the values were obtained:
[1] = molecular target: Retinoic acid receptor RXR-alpha (Homo sapiens) (UniProt P19793); assay: ATG_RXRa_TRANS: Attagene TRANS-FACTORIAL HepG2 Assay for human Retinoid X Receptor alpha (RXRa) (AID 2283012; active = hit-call score of the fitted dose curve at least 0.9, where 1 is the maximum)
In short: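 HepG2 cells transiently transfected with GAL4-UAS reporter units and chimeric RXRa-Gal4 protein, treated 24 h. Reporter mRNA measured by RT-PCR, fluorescent labelling, HpaI digestion and capillary electrophoresis. Induction fitted against DMSO.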

[2] = molecular target: human Thyroid Receptor alpha (THRa1), THRA (gene 7067) (UniProt P10827); assay: ATG_THRa1_TRANS: Attagene TRANS-FACTORIAL HepG2 Assay for human Thyroid Receptor alpha (THRa1) (AID 2283014; active = hit-call score of the fitted dose curve at least 0.9, where 1 is the maximum)
In short: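 Reporter transcript induction, read by capillary electrophoresis of 6-FAM-labelled RT-PCR products, reflects activity of a transfected THRa1-Gal4 fusion in HepG2 liver cells. Cells were dosed for 24 h; activity was fitted in the positive direction against DMSO.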

[3] = read-out: Interleukin-1 alpha (IL1a), IL1A (gene 3552); assay: BSK_BE3C_IL1a: BioMAP Diversity Plus: BE3C Assay for Interleukin-1 alpha (IL1a) Biomarker Activity (AID 2283016); details: primary human bronchial epithelial cells; actives raise or lower the signal
In short: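 Human primary bronchial epithelial cells, 24 h chemical exposure; IL-1a quantified by ELISA, fitted bidirectionally against DMSO. Cytotoxicity assessed in parallel by SRB total-protein staining at the time of measurement.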

[4] = read-out: Monocyte Chemoattractant Protein-1 (MCP1), CCL2 (gene 6347); assay: BSK_3C_MCP1: BioMAP Diversity Plus: 3C Assay for Monocyte Chemoattractant Protein-1 (MCP1) Biomarker Activity (AID 2283017); details: primary human endothelial cells (HUVEC); actives raise or lower the signal
In short: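 ELISA read-out of MCP-1 from human umbilical vein endothelial cell cultures harvested 24 h post-dosing. Gain or loss of signal was fitted relative to DMSO.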

[5] = read-out: Human Leukocyte Antigen - DR isotype (HLADR), HLA-DRA (gene 3122); assay: BSK_3C_HLADR: BioMAP Diversity Plus: 3C Assay for Human Leukocyte Antigen - DR isotype (HLADR) Biomarker Activity (AID 2283019); details: primary human endothelial cells (HUVEC); actives raise or lower the signal
In short: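 ELISA readout of surface HLA-DR on human umbilical vein endothelium, taken 24 h after chemical treatment. Gain- and loss-of-signal were both fitted relative to DMSO.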

[6] = read-out: Interleukin-8 (IL8), CXCL8 (gene 3576); assay: BSK_3C_IL8: BioMAP Diversity Plus: 3C Assay for Interleukin-8 (IL8) Biomarker Activity (AID 2283020); details: primary human endothelial cells (HUVEC); actives raise or lower the signal
In short: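 Primary human umbilical vein endothelial cells were dosed for 24 h. IL-8 was quantified by ELISA and fitted bidirectionally against DMSO. Cytotoxicity was assessed in parallel cultures by SRB staining at 560 nm.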

[7] = read-out: Monokine induced gamma interferon (MIG), CXCL9 (gene 4283); assay: BSK_3C_MIG: BioMAP Diversity Plus: 3C Assay for Monokine induced gamma interferon (MIG) Biomarker Activity (AID 2283021); details: primary human endothelial cells (HUVEC); actives raise or lower the signal;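 for AC50: MIG protein level measured by immunoassay in the treated endothelial cultures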
In short: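 HUVEC primary endothelial cultures dosed with chemical; MIG quantified by ELISA at 24 h. Data fitted bidirectionally against DMSO control, with parallel SRB total-protein staining for cytotoxicity.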

[8] = BSK_3C_SRB: Viability Assessment in the BioMAP Diversity Plus: 3C Assay (AID 2283023); details: primary human endothelial cells (HUVEC);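 note: fitted both ways against DMSO so a hit may be signal rise or drop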
In short: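 Absorbance at 560 nm of sulforhodamine B-stained (0.1%) total protein served as a cytotoxicity readout in human umbilical vein endothelial cells, 24 h after chemical treatment. Signal was fitted bidirectionally relative to DMSO.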

[9] = read-out: Matrix Metallopeptidase 1 (MMP1), MMP1 (gene 4312); assay: BSK_BE3C_MMP1: BioMAP Diversity Plus: BE3C Assay for Matrix Metallopeptidase 1 (MMP1) Biomarker Activity (AID 2283024); details: primary human bronchial epithelial cells; actives raise or lower the signal
In short: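 Human primary bronchial epithelial cells (BE3C system) dosed for 24 h; MMP-1 quantified by ELISA. Bidirectional fit against DMSO; cytotoxicity tracked in parallel cultures by SRB total-protein staining.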

[10] = BSK_3C_Vis: BioMAP Diversity Plus: 3C Assay for Morphology Visualization (AID 2283025); details: primary human endothelial cells (HUVEC);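 note: fitted both ways so gain or loss versus DMSO counts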;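 for AC50: light microscopy image of cell morphology used as background control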
In short: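 Human umbilical vein endothelial cell morphology was inspected by light microscopy 24 h after chemical dosing; scored bidirectionally relative to DMSO.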

[11] = read-out: Pselectin, SELP (gene 6403); assay: BSK_4H_Pselectin: BioMAP Diversity Plus: 4H Assay for Pselectin Biomarker Activity (AID 2283026); details: primary human endothelial cells (HUVEC); actives raise or lower the signal
In short: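 Primary human umbilical vein endothelial cells were treated 24 h, and cell-surface P-selectin was then quantified by ELISA. Bidirectional fit versus DMSO; cytotoxicity checked in parallel cultures by SRB total-protein staining.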

[12] = BSK_4H_SRB: Viability Assessment in the BioMAP Diversity Plus: 4H Assay (AID 2283027); details: primary human endothelial cells (HUVEC);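 note: cells exposed to compound for 24 h before staining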;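 for AC50: curves fitted both ways versus DMSO so AC50 may be loss or gain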
In short: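 Absorbance at 560 nm of SRB-stained total protein served as the viability read-out in confluent primary human umbilical vein endothelium 24 h after chemical treatment. Curves were fitted bidirectionally against DMSO as negative control.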

[13] = BSK_BE3C_SRB: Viability Assessment in the BioMAP Diversity Plus: BE3C Assay (AID 2283028); details: primary human bronchial epithelial cells;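 for AC50: fitted both ways so AC50 may mark signal gain or loss versus DMSO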
In short: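 Cells (human bronchial epithelial, primary) are treated with chemicals, and after 24 h the parallel cultures are fixed in 10% TCA. These are then stained with 0.1% SRB and read at 560 nm. Gain or loss of signal is fitted relative to DMSO.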

[14] = read-out: Thrombomodulin, THBD (gene 7056); assay: BSK_3C_Thrombomodulin: BioMAP Diversity Plus: 3C Assay for Thrombomodulin Biomarker Activity (AID 2283029); details: primary human endothelial cells (HUVEC); actives raise or lower the signal
In short: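 Human umbilical vein endothelial cells were exposed to chemicals for 24 h; cell-surface thrombomodulin quantified by ELISA, with bidirectional fitting against DMSO baseline.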

[15] = read-out: Urokinase-type plasminogen activator receptor (uPAR), PLAUR (gene 5329); assay: BSK_4H_uPAR: BioMAP Diversity Plus: 4H Assay for Urokinase-type plasminogen activator receptor (uPAR) Biomarker Activity (AID 2283030); details: primary human endothelial cells (HUVEC); actives raise or lower the signal
In short: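 Cell-surface uPAR ELISA signal, measured 24 h after dosing human umbilical vein endothelial cells, was analyzed with bidirectional fitting relative to DMSO. Parallel SRB staining of total protein tracked overt cytotoxicity.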

[16] = molecular target: human Retinoid X Receptor beta (RXRb), RXRB (gene 6257) (UniProt P28702); assay: ATG_RXRb_TRANS: Attagene TRANS-FACTORIAL HepG2 Assay for human Retinoid X Receptor beta (RXRb) (AID 2283013; active = hit-call score of the fitted dose curve at least 0.9, where 1 is the maximum)
In short: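 HepG2 cells were transiently transfected with multiplexed GAL4-UAS reporters and a chimeric RXRb-Gal4 construct, then exposed for 24 h. Reporter mRNA was quantified by RT-PCR, FAM labeling, HpaI digestion and capillary electrophoresis; gain of signal was scored against DMSO.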

[17] = read-out: E-selectin (Homo sapiens) (UniProt P16581); assay: BSK_3C_Eselectin: BioMAP Diversity Plus: 3C Assay for Eselectin Biomarker Activity (AID 2283015); details: primary human endothelial cells (HUVEC); actives raise or lower the signal
In short: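 ELISA read-out of E-selectin on endothelial monolayers after 24 h chemical treatment. Human umbilical vein primary cells served as the system, with DMSO defining baseline activity for bidirectional fitting.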

[18] = read-out: Monocyte Chemoattractant Protein-1 (MCP1), CCL2 (gene 6347); assay: BSK_4H_MCP1: BioMAP Diversity Plus: 4H Assay for Monocyte Chemoattractant Protein-1 (MCP1) Biomarker Activity (AID 2283018); details: primary human endothelial cells (HUVEC); actives raise or lower the signal
In short: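 Human umbilical vein endothelial cells (4H system) exposed to chemicals for 24 h in 96-well format. MCP-1 measured by ELISA; bidirectional fitting against DMSO, with SRB total-protein staining in parallel cultures for cytotoxicity.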

[19] = molecular target: human Vitamin D Receptor (VDR), VDR (gene 7421) (UniProt P11473); assay: ATG_VDR_TRANS: Attagene TRANS-FACTORIAL HepG2 Assay for human Vitamin D Receptor (VDR) (AID 2283022; active = hit-call score of the fitted dose curve at least 0.9, where 1 is the maximum)
In short: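 Steps: transfect HepG2 with GAL4-UAS-driven reporter constructs; dose compounds 24 h; isolate RNA, reverse-transcribe, PCR-amplify with 6-FAM-labelled primer extension and HpaI digestion; quantify fragments by capillary electrophoresis relative to DMSO.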

[20] = molecular target: human RAR-related Orphan Receptor gamma (RORg), RORC (gene 6097) (UniProt P51449); assay: ATG_RORg_TRANS: Attagene TRANS-FACTORIAL HepG2 Assay for human RAR-related Orphan Receptor gamma (RORg) (AID 2283011; active = hit-call score of the fitted dose curve at least 0.9, where 1 is the maximum)
In short: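 First, HepG2 liver cells were transfected with GAL4-UAS-driven reporter constructs and the RORg-Gal4 fusion. Next, they were treated with chemical for 24 h. Finally, reporter mRNA was quantified by RT-PCR and capillary electrophoresis, with upward activity fitted against DMSO.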

Measured: AC50

Chain of human Thyroid Receptor alpha (THRa1), THRA (gene 7067) (P10827 whole entry, looked up, the tested form may be a part): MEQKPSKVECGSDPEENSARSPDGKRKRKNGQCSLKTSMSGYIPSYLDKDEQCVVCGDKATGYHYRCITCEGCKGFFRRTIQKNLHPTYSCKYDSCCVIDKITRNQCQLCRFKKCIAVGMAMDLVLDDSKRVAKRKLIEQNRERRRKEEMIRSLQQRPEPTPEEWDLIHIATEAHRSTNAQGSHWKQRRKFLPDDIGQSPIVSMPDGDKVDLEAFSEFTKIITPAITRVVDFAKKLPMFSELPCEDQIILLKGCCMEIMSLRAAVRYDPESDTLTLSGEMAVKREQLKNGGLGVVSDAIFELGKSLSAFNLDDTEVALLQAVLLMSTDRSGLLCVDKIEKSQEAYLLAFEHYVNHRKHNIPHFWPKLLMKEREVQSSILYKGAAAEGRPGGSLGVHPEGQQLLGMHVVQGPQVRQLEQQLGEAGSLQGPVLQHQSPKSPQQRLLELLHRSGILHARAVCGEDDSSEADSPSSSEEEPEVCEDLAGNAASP
Chain of E-selectin (Homo sapiens) (P16581 whole entry, looked up): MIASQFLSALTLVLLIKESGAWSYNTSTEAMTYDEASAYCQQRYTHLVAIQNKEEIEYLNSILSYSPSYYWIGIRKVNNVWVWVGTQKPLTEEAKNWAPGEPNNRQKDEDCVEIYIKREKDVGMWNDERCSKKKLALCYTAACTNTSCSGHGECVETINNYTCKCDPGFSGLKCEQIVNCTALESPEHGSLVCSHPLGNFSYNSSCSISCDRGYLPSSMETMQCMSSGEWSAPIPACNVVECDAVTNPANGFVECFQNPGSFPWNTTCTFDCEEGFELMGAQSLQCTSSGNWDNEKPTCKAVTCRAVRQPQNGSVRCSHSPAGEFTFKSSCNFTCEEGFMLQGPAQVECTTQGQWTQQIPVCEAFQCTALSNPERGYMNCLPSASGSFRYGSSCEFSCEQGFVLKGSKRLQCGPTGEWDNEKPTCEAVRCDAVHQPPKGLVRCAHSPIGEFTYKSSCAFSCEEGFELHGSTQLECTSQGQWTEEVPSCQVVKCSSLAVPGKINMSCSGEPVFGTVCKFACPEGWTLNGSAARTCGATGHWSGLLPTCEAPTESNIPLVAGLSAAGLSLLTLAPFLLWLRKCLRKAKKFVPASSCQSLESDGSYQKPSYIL
Chain of human Vitamin D Receptor (VDR), VDR (gene 7421) (P11473 whole entry, looked up, the tested form may be a part): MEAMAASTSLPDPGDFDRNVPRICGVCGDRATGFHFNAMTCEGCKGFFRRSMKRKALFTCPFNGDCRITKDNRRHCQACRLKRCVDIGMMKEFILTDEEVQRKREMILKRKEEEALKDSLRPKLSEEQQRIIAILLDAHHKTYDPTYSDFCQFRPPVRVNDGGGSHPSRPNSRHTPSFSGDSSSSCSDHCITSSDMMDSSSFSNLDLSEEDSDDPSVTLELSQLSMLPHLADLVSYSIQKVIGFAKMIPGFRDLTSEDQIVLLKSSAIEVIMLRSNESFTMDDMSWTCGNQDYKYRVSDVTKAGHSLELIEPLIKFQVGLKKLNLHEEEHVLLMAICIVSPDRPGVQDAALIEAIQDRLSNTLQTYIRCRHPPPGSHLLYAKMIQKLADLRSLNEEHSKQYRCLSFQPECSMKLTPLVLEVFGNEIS
Chain of Retinoic acid receptor RXR-alpha (Homo sapiens) (P19793 whole entry, looked up, the tested form may be a part): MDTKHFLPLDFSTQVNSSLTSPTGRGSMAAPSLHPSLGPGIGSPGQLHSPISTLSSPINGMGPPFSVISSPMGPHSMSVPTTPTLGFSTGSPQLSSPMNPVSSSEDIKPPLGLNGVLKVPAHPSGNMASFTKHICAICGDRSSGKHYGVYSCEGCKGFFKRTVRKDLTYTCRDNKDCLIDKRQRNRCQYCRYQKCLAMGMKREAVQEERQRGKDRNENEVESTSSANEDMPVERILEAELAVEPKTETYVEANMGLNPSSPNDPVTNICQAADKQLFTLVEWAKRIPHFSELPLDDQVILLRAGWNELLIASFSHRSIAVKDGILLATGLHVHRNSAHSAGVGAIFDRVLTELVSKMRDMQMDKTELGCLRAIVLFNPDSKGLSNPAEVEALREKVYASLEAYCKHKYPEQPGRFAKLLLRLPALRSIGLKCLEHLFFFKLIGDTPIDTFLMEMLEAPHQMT
Chain of human Retinoid X Receptor beta (RXRb), RXRB (gene 6257) (P28702 whole entry, looked up, the tested form may be a part): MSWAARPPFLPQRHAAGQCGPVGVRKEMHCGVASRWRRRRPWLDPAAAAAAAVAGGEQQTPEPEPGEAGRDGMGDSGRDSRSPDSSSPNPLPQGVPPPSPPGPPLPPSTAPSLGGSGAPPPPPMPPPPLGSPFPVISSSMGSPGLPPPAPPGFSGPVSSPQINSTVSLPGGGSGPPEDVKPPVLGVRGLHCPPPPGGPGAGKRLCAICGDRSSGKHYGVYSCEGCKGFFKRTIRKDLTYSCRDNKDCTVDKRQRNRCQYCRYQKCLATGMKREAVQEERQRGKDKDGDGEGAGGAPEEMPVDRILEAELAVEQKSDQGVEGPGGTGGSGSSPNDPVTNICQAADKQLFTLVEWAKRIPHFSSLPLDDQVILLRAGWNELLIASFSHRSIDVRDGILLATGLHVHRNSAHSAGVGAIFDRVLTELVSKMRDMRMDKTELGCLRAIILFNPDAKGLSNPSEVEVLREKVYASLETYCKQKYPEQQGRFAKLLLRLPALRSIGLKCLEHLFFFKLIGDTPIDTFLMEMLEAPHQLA
Chain of human RAR-related Orphan Receptor gamma (RORg), RORC (gene 6097) (P51449 whole entry, looked up, the tested form may be a part): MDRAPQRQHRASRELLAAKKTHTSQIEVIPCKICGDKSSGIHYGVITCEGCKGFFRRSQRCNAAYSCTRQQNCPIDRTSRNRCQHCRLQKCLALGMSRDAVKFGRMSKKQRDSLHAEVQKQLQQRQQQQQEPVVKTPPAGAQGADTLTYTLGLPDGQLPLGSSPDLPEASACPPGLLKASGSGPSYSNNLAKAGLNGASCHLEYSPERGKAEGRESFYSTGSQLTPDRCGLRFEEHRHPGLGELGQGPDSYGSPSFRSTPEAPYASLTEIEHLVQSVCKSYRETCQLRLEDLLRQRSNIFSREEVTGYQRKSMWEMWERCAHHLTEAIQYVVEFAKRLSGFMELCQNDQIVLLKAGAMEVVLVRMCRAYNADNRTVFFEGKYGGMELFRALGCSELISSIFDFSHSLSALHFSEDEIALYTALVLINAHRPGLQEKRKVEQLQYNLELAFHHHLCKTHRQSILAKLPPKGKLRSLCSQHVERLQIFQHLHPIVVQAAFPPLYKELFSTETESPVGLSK

CCc1cccc(CC)c1N(COC)C(=O)CCl
active: [4] 14.4 µM | [5] 20 µM | [8] 20 µM | [10] 39 µM | [11] 14.9 µM | [12] 14.8 µM
not listed: [16] | [17] | [18] | [19] | [20]
inactive: all other assays above

CSc1nnc(C(C)(C)C)c(=O)n1N
not listed: [5] | [19] | [20]
inactive: all other assays above

C#CCC1=C(C)C(OC(=O)C2C(C=C(C)C)C2(C)C)CC1=O (stereo not given)
active: [4] 32.2 µM | [5] 20 µM | [6] 30.7 µM | [8] 28.5 µM | [11] 31.6 µM | [12] 33.8 µM | [13] 18 µM
not listed: [2] | [17] | [18] | [20]
inactive: all other assays above

Nc1nc(N)nc(NC2CC2)n1
not listed: [2] | [18] | [19] | [20]
inactive: all other assays above

CCCCSP(=O)(SCCCC)SCCCC
active: [17] 28.1 µM | [4] 26 µM | [18] 16.7 µM | [5] 27.7 µM | [6] 31.9 µM | [8] 27.9 µM | [10] 13.7 µM | [12] 20 µM | [13] 14.7 µM | [14] 5.35 µM
inactive: [1] | [16] | [3] | [7] | [19] | [9] | [11] | [15]

CON=C(C(=O)OC)c1ccccc1CON=C(C)c1cccc(C(F)(F)F)c1
active: [4] 3.3 µM | [5] 2.82 µM | [6] 1.76 µM | [8] 10.4 µM | [12] 5.67 µM | [14] 3.92 µM
not listed: [17] | [18] | [19] | [20]
inactive: all other assays above

FC(F)C(F)(F)OCC(Cn1cncn1)c1ccc(Cl)cc1Cl (stereo not given)
active: [18] 23.2 µM | [5] 26.9 µM | [8] 20 µM | [10] 39 µM | [11] 33.7 µM | [15] 31.7 µM
not listed: [16] | [17] | [19] | [20]
inactive: all other assays above

COc1ccc(C(=CC(=O)N2CCOCC2)c2ccc(Cl)cc2)cc1OC
active: [4] 6.59 µM | [5] 13.9 µM | [14] 3.36 µM
not listed: [17] | [20]
inactive: all other assays above

CC1=NNC(=O)N(/N=C/c2cccnc2)C1
not listed: [20]
inactive: all other assays above

CCOC(=O)CC(SP(=O)(OC)OC)C(=O)OCC (stereo not given)
not listed: [18] | [19] | [20]
inactive: all other assays above

CCCCN(CC)c1c([N+](=O)[O-])cc(C(F)(F)F)cc1[N+](=O)[O-]
active: [5] 20 µM | [8] 16.4 µM | [10] 39 µM
not listed: [2] | [16] | [18] | [20]
inactive: all other assays above

CCCOc1nn(C(=O)NS(=O)(=O)c2ccccc2C(=O)OC)c(=O)n1C
not listed: [16] | [17] | [18] | [19] | [20]
inactive: all other assays above

COc1cccc(C(=O)NN(C(=O)c2cc(C)cc(C)c2)C(C)(C)C)c1C
active: [10] 39 µM
not listed: [1] | [2] | [16] | [18] | [19] | [20]
inactive: all other assays above

CC(Oc1cccc(Cl)c1)C(=O)O (stereo not given)
not listed: [1] | [2] | [16] | [19]
inactive: all other assays above

CCOP(=S)(OCC)SCCSCC
active: [10] 9.8 µM
not listed: [17] | [18] | [19] | [20]
inactive: all other assays above

N#CSCSC#N
inactive: [1] | [2] | [3] | [9] | [13]
active: [4] 8.34 µM | [18] 7.62 µM | [6] 11.7 µM | [7] 10.8 µM | [8] 4.78 µM | [10] 5.45 µM | [11] 5.1 µM | [12] 10.2 µM | [14] 13.5 µM | [15] 5.82 µM

Source: PubChem BioAssay (EPA / NIEHS)
